# In the library only some 4.7% were active in any assay of this set; here they are far more common.
# TRHR agonist – TRH receptor (human) agonism; TRHR cells, calcium flux fluo-8, FDSS agonist mode; activation, % at 2 µM; AID 493084; P34981; 360,000 tested, 0.18% active; also: 0% is about no effect
# Target sequence (P34981 whole entry, looked up): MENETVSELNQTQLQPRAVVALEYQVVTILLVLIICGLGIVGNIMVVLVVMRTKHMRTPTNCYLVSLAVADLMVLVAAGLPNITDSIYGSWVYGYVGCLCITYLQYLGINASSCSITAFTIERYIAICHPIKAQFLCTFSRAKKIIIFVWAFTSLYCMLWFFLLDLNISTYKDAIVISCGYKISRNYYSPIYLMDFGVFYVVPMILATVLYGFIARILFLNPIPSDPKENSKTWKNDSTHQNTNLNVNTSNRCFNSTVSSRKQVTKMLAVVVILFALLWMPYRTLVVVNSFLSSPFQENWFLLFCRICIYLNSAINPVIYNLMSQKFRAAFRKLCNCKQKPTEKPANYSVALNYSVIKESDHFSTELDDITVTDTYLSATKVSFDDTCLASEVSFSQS
#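 Fluo-8-loaded TRHR cells; 10 s baseline, compound added, kinetic Ca2+ fluorescence read 1/s, agonist mode.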
# TRHR enhancer – TRH receptor (human) allosteric enhancement; P34981; TRHR cells, fluo-8 calcium fluorescence, EC20 TRH enhancement; enhancement, % at 2 µM; 360,000 tested, 0.66% active; AID 493056; in the data active = enhancement above about 30%; also: 0% is about no effect
#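 Enhancer read-out: after compound pinning and an initial kinetic agonist-mode read, an EC20 of TRH (10 nM final) was injected and fluo-8 calcium signal (Ex 480/Em 530) followed at 1 s/cycle for 100 cycles in TRHR-expressing cells.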
# D1 antag – antagonists of human D1 dopamine receptor. activity change, negative = inhibition, % at 10 µM. P21728. HEK293 TREx D1 cells, calcium flux, dopamine EC80; active compounds read low. 360,000 tested, 3.2% active. AID 504652; in the data active = activity change below about -30%; also: % is scaled to controls: 0 for no effect and ±100 for the full control effect
#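 Compound effects on dopamine-evoked calcium signalling were measured in tetracycline-induced HEK293 Trex D1 cells. Dopamine at EC80 followed a 180 s compound pre-read, and fluorescence was tracked kinetically for 180 s more.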
# D1 PAM – human D1 dopamine receptor positive modulation | P21728 | 360,000 tested, 0.036% active | AID 504651 | HEK293 TREx D1 cells, calcium flux, dopamine EC20 potentiation | potentiation, % at 10 µM; in the data active = potentiation above about 30%; also: 0% is about no effect
# D1 ag – human D1 receptor agonism; 360,000 tested, 1% active; AID 504660; P21728; activation, % at 2 µM; HEK293 T-REx D1 cells, calcium flux, agonist mode; also: 0% is about no effect
#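 Agonism was scored from calcium flux recorded over 180 s (1 read/s) after pintool compound addition, following a 10-cycle baseline. Cells were inducible force-coupled HEK293 TREx D1, plated overnight at 30 C and loaded with no-wash calcium dye.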
# * = called active by the depositor; ! = repeats disagree. Rule as the data show it, unless noted: active = activation above about 30%; inactive = the rest.
SMILES,TRHR agonist,TRHR enhancer,D1 antag,D1 PAM,D1 ag
CCCCN(CC)C(=O)Cn1c(=O)n(-c2ccc(OCC)cc2)c(=O)c2c3c(sc21)CCC3,-2,-28,2,2,-1
CCC(=O)N1c2ccc(S(=O)(=O)NCc3ccc(F)cc3)cc2CC1C (configuration not stated),-1,-9,-33*,-1,14
Cc1ccccc1C(=O)Nc1ccc(C(=O)NNC(=O)CCCOc2ccc(Cl)cc2Cl)cc1,0,2,-39*,-4,3
CCC(C(=O)NC(C)(C)C)N(C(=O)c1ccc(Cl)nc1)C1CCCC1 (configuration not stated),12,-3,0,0,0
Cc1ccccc1N(C(=O)c1csnn1)C(C(=O)NC1CCCCC1)c1ccncc1 (configuration not stated),-1,32*,9,-3,1
Cc1ccc(N(CC(=O)NCC2CCCO2)C(=O)CCC(=O)Nc2nccs2)cc1C (configuration not stated),-1,6,6,14,-1
O=C(NCc1ccco1)c1sc(=S)n2c1[nH]c(=O)c1ccccc12,8,2,-28,-8,49*
COc1ccc(NC(=O)CSc2nc3ccccc3c(=O)n2CCCN2CCOCC2)c(OC)c1,-1,4,-33*,-7,4
O=C(Nc1ccc(S(=O)(=O)N2CCCCCC2)cc1)c1[nH]ncc1[N+](=O)[O-],0,0,-34*,-6,7
Cc1ccc(OCC(O)Cn2c(=N)n(Cc3ccccc3)c3ccccc32)cc1 (configuration not stated),1,8,-5,-5,10
C#CCOCCOCCOCCNc1nc(N2CCN(C(=O)CCCCCCCCCCNC(=O)Cn3cc(CCCCCN)nn3)CC2)nc(N2CCN(C(=O)CCCCCCCCCCNC(=O)Cn3cc(C[C@@H](C)O)nn3)CC2)n1,1,0,9,43*,26
COc1ccc(-c2nc3ccccc3n2Cc2ccc(Cl)cc2)cc1,-1,1,-32*,-3,25
Cc1ccc(N=Nc2c(N)[nH]n3c(=O)cc(-c4ccccc4)nc23)cc1,1,3,-23,-16,1
O=S(=O)(c1ccc2c(c1)OCCO2)C1CCN(S(=O)(=O)c2c(F)cccc2F)CC1,0,2,-1,-6,6
CCSc1nc2nn(-c3ccccc3)c(=O)c-2c2n1CCCCC2,0,-4,17,4,1
COc1ccc(-n2c(-c3ccco3)nc3c(cnn3-c3ccccc3C)c2=O)cc1,0,1,-30*!,-9,2
Cc1ccc(OCc2cc(C(=O)N(CCO)Cc3cccs3)no2)cc1C,0,11,-45*,-8,17
COc1cccc(-c2nc3c(C#N)c[nH]n3c2NC2CCCCC2)c1,0,-10,-37*,-2,3
COc1ccc(Oc2c(O)c3ccccc3n(C)c2=O)cc1,0,6,-45*,-2,2
COc1ccc(NC(=O)CSc2nc(-c3ccccc3)cc(-c3cc(OC)c(OC)c(OC)c3)c2C#N)c(OC)c1,1,-4,4,6,33*
CC(=O)Nc1ccc(Nc2cc(C)nc3c(-c4ccccc4)cnn23)cc1,4,2,-40*,-12,11
Cc1ccc2c(c1)N(C(=O)CCC(=O)NCCCN1CCC(Cc3ccccc3)CC1)CCO2,1,-3,-40*,-11,23
CN1CCc2c(sc(NC(=O)c3cc(Cl)sc3Cl)c2C(N)=O)C1,19,4,-32*,7,-1
COc1ccccc1OCCCCNCCO,0,-11,-12,-18,0
CC(=O)Nc1ccc(NC(=O)c2ccc(-c3ccccc3Cl)o2)cc1,0,33*,6,-6,4
SMILES,TRHR agonist,TRHR enhancer,D1 antag,D1 PAM,D1 ag
Cc1ccsc1C(=O)NNC(=O)COc1ccccc1Cl,0,-3,4,1,2
COC(=O)[C@H](Cc1ccccc1)NC(=O)c1cc(COc2c(F)cccc2F)on1,0,3,-20,-1,31*
Cc1noc(C)c1COc1ccccc1C(=O)NCCOc1ccccc1,0,11,34,-3,6
Cc1nnsc1NC(=O)OCc1ccc(C(C)(C)C)cc1,0,-6,-32*,-2,8
O=C(NCC(c1cccnc1)N1CCc2ccccc2C1)C(=O)Nc1ccc(Cl)cc1 (configuration not stated),0,0,-9,-4,1
CCCCc1ccc(-n2nc3cc(C)c(NC(=O)Cc4ccccc4)cc3n2)cc1,-5,1,15,-3,0
COc1ccc(S(=O)(=O)N(C)C2CCN(C)CC2)cc1,0,1,9,4,-2
O=C(Nc1nc2c(s1)CCCC2)c1ccc(N2C(=O)CCC2=O)cc1,0,25,-71*,-7,3
NC(=O)N/N=C/c1coc2ccc3ccccc3c2c1=O,0,-3,-71*,-11,1
CC(=O)c1ccc(-n2ccnc2)cc1,1,-3,-19,-1,4
OCCOCCNc1ncnc2c1cnn2-c1ccccc1,0,23,-45*,-9,0
CN(C)CC/C=C1\c2ccccc2Sc2ccc(Cl)cc21,1,-1,-82*,-3,22
CCCCCCCCCC[N+](C)(C)CC/C=C1/c2ccccc2Sc2ccc(Cl)cc21,1,8,6,-4,53*
Cc1ccccc1NC(=O)C1CCN(S(=O)(=O)c2c(C)noc2/C=C/c2ccco2)CC1,0,-8,-33*,5,0
COc1cc(OC)c(NC(=O)c2cc3c(s2)-c2ccc(Cl)cc2SC3)cc1Cl,0,3,0,5,0
COc1cccc(NC(=O)Cn2c(=O)n(CCC(=O)NCCc3ccc(Cl)cc3)c(=O)c3ccccc32)c1,1,11,-8,0,-2
Cc1cc(OCC(=O)Nc2nnc(C3CC3)s2)ccc1C(C)C,2,36*,0,-1,3
CC(=O)c1c(C)[nH]c(C(=O)OCC(=O)N(Cc2ccccc2)C(C)(C)C)c1C,0,-6,-5,-2,0
O=C(Nc1ccccc1F)c1ccc(CSc2ccccc2)o1,0,-2,-22,-2,6
O=C(CN1CCN(S(=O)(=O)N2CCOCC2)CC1)Nc1ccc(Cl)c(Cl)c1,1,-6,-49*,-8,14
O=C(NCc1nnc(SCC(=O)N2CCCC2)o1)c1c(F)cccc1F,0,-3,10,3,4
Cc1ccc(C(=O)N/C(=C/c2cccs2)C(=O)N2CCCCCC2)cc1,0,6,-7,-11,0
CC(C)(C)C(=O)Nc1ccccc1-c1nc2ccccc2[nH]c1=O,1,-2,-12,9,0
CCN(CC(=O)Nc1cccc(F)c1)Cc1nc2ccccc2c(=O)[nH]1,0,-1,5,-7,14
COCC(=O)Nc1nnc(-c2ccc(C(C)(C)C)cc2)s1,6,2,-6,-4,34*
